The compounds below were run on RIPK4. Conditions: concentration: 1 μM, replicates: in singlicate; n = 1.
With `O=C(Nc1n[nH]c2nc(-c3ccco3)c(Br)cc12)C1CCN(Cc2ccccc2)C1.O=C(O)[C@H](O)[C@@H](O)C(=O)O` (stereo not shown) [SB-742034] the “%Inh” value was 17%. With `Cn1cnc2c(N)ncnc21` [SKF-97623] the “%Inh” value was 0%. `COc1ccc(Nc2nccc(-c3ccc(NC(=O)c4cc5cc(F)ccc5[nH]4)cc3)n2)cc1` [GSK1229496] was tested, and the “%Inh” value was 0%. In the case of `CNC(=O)c1ccc(C)c(-n2c(C)cc(OCc3ccc(F)cc3F)c(Br)c2=O)c1`, the “%Inh” value was 0%. `Nc1nccc(-c2c(-c3ccc(F)cc3)ncn2C2CCN(Cc3ccccc3)CC2)n1` [SB-219980] was tested, and the “%Inh” value was 7%. With `Cc1ccc(NC(=O)Nc2ccccc2)cc1-c1ccc(C(=O)Nc2ccncc2)cc1` [GSK1398471] the “%Inh” value was 1%. In the case of `Fc1ccc(-c2nc[nH]c2-c2ccncc2)cc1` [SB-217360], the “%Inh” value was 0%. With `CC(C)c1cc(-c2ccc3c(N)n[nH]c3c2)nc(N)n1` [GSK2250882] the “%Inh” value was 4%. With `Fc1ccc(-c2nc3n(c2-c2ccncc2)CCS3)cc1` [GI98581] the “%Inh” value was 0%. With `CCc1ccc(-c2ccc3c(c2)-c2n[nH]cc2S(=O)(=O)N3C)cc1` the “%Inh” value was 0%. For `COc1ccc(CSc2nnc(-c3ccc4c(c3)CCO4)o2)cc1`, the “%Inh” value was 0%. `CSc1ccc(-c2nc3n(c2-c2ccncc2)CCC3)cc1` [SKF-105561] was tested, and the “%Inh” value was 13%. In the case of `COc1cccc(NC(=O)Nc2ccc(C)c(-c3ccc(C(=O)Nc4ccncc4)cc3)c2)c1` [GSK1398474], the “%Inh” value was 23%. With `O=c1cc(N2CCOCC2)nc2n(Cc3cccc(Cl)c3Cl)c3ccccc3n12` [GSK2299009] the “%Inh” value was 16%. In the case of `COC(=O)c1cccc(NC(=O)NC2CCN(c3ccnc(Nc4ccc(F)cc4)n3)C2)c1` (stereo not shown) [GSK1379725], the “%Inh” value was 18%. With `O=C(Nc1n[nH]c2nc(-c3cccs3)c(Br)cc12)C1CC1` [SB-735297] the “%Inh” value was 7%. In the case of `CC(=O)c1c(C)c2cnc(Nc3ccc(N4CCNCC4)cn3)nc2n(C2CCCC2)c1=O`, the “%Inh” value was 0%. In the case of `CN1c2ccc(-c3ccc(C(N)=O)cc3)cc2-c2[nH]ncc2S1(=O)=O`, the “%Inh” value was 0%. `CNc1cc(-c2ccc3c(N)n[nH]c3c2)nc(N)n1` [GSK2224810] was tested, and the “%Inh” value was 64%. For `Cn1cncc1C(=O)NC1CCN(c2ccnc(Nc3ccc(F)cc3)n2)C1` (stereo not shown) [GSK1379717], the “%Inh” value was 33%. `Cn1cncc1-c1cc2c(Nc3ccc(OCc4ccccc4)cc3)ncnc2cn1` [GW281179] was tested, and the “%Inh” value was 8%. In the case of `COc1ccc(-c2coc3ccc(-c4nnc(C)o4)cc23)cc1`, the “%Inh” value was 0%. For `Cc1ccc(NC(=O)Nc2ccc(Cl)cc2)cc1-c1ccc(C(=O)Nc2ccncc2)cc1` [GSK1398472], the “%Inh” value was 28%. In the case of `CC(=O)c1c(C)c2cnc(Nc3ccn(C)n3)nc2n(C2CCCC2)c1=O`, the “%Inh” value was 0%. `COc1ccc(Nc2nccc(N3CCC(NC(=O)c4cc5ccccc5s4)C3)n2)cc1` (stereo not shown) [GSK1379738] was tested, and the “%Inh” value was 20%. With `Cc1nccc(-c2c(-c3ccc(F)cc3)ncn2CCCN2CCOCC2)n1.Cl` [SB-282975] the “%Inh” value was 33%. With `CC[C@@H]1CO[C@H](C(=O)Nc2ccccc2)CN1c1cc(-c2ccc3c(N)n[nH]c3c2)nc(NC)n1` [GSK2376236] the “%Inh” value was 0%. With `NS(=O)(=O)c1cccc(N/C=C2\C(=O)Nc3ccc(S(=O)(=O)Cc4c(Cl)cccc4Cl)cc32)c1` [GSK398099] the “%Inh” value was 14%. In the case of `Nc1cccc(-c2ccc3c(N)n[nH]c3c2)n1` [GSK2192730], the “%Inh” value was 41%. `CCCCc1nn2ncccc2c1-c1ccnc(NC2CC2)n1` [GW684374] was tested, and the “%Inh” value was 7%. In the case of `CNc1nc(-c2ccc3c(N)n[nH]c3c2)cc(N2C[C@@H](C(=O)NC3CCCCC3)OC[C@H]2C)n1` [GSK2375584], the “%Inh” value was 11%. For `COc1cccc(C2=C(Nc3cc(Cl)c(O)c(Cl)c3)C(=O)NC2=O)c1` [SB-390767], the “%Inh” value was 13%. For `COc1ccc(CSc2nnc(-c3ccc4ncsc4c3)o2)cc1C(F)(F)F`, the “%Inh” value was 0%. `Cc1c(Cn2c(C)c(C)n3c(=O)cc(N4CCOCC4)nc23)cccc1C(F)(F)F` [GSK2328680] was tested, and the “%Inh” value was 0%. With `CNc1nc(-c2ccc3c(N)n[nH]c3c2)cc(N2C[C@@H](C(=O)Nc3ccccc3)CC[C@H]2C)n1` [GSK2298859] the “%Inh” value was 0%. For `Cc1ccccc1-c1cc(-c2c[nH]nc2-c2ccccn2)ccn1` [GW680061], the “%Inh” value was 0%. With `COc1ccc(Nc2nccc(NCCNC(=O)Nc3cc(C)ccc3C)n2)cc1` [GSK1379899] the “%Inh” value was 6%.
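Further: KINOMEscan kinase panel screen.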
